IL1B secr inh = inhibitors of inflammasome signaling (IL-1 beta secretion); THP-1 LPS/ATP IL-1B secretion, AlphaLISA, 16 h; stronger effect = lower value; activity change, % at 57.5 µM; hit rate 4.7% among 360,000; AID 743279; in the data active means activity change below about -50%; inconclusive means mostly about -30% to -49%; further: on the % scale 0 is the no-effect control and ±100 the full control effect
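THP-1 cells pretreated 1 hr with compounds (up to 57.5 uM final), then stimulated with LPS (250 ng/mL final) plus ATP (1.25 mM final); secreted IL-1B measured by AlphaLISA after 16 hr, decreased signal indicating inhibition.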
SW480 rereplic = induces DNA re-replication in SW480 colon adenocarcinoma cells | SW480 DNA re-replication, Hoechst DNA content imaging, 48 h | Potency, µM (titrated, usually from 46.1 µM), inactives show at the highest dose re-replication activation, actives largely listed as activators | hit rate 1.8% among 340,000 | AID 624297; further: potency means the concentration at half of the fitted maximal effect; % of control where 0% means no effect; nearly all actives have a fitted effect of over 55% in size
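Per well, 250 cells were exposed to pinned compound for 48 hr. Nuclear DNA was visualised with Hoechst (40 min, 37 C) and total object intensity recorded by fluorescence scanning.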
S2 tox = viability counter-screen for ATXN expression inhibitors; hit rate 0.49% among 400,000; Potency, µM (titrated, usually from 56.7 µM), most hits filed as cytotoxic; S2 cells (HEK-293 line with an ATXN2-luciferase reporter) viability, CellTiter-Fluor protease fluorescence, 24 h; further: potency means the concentration at half of the fitted maximal effect; nearly all actives have a fitted effect of over 40% in size
MCF10A rerep = inducers of DNA re-replication in MCF 10A breast cells. MCF 10A DNA re-replication, Hoechst nuclear intensity, 48 h. Potency, µM (series often up to 46.1 µM), inactives show at the top dose activity, positive = re-replication, actives largely listed as activators. hit rate 2.9% among 350,000. AID 624296; further: potency means the concentration at half of the fitted maximal effect; % of control where 0% means no effect; nearly all actives have a fitted effect of over 50% in size
PINK1 modulator = PINK1 expression modulation; PINK1 immunofluorescence, high-content cytometry, 24 h; hit rate 0.2% among 410,000; Potency, µM (top dose mostly 76.6 µM), for inactives: at the highest dose activation (PINK1 increase), most hits filed as activators; AID 624263; active means well fitted activation curve with a large enough effect; inconclusive means small, poorly fitted or top-dose-only effect; cell line not stated here; further: potency means the concentration at half of the fitted maximal effect; % of control where 0% means no effect; nearly all actives have a fitted effect of over 65% in size
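Decision-based qHTS: stable cells, 24 h exposure to five compound concentrations, CCCP as control. Fixed cells stained for PINK1 plus nuclear, mitochondrial and cell markers, cytometer read.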
ATXN2 expr inh = inhibitors of ATXN2 expression; HEK-293 ATXN2-luciferase reporter, luminescence, 24 h; hit rate 0.72% among 360,000; Potency, µM (top dose mostly 57 µM), for the others: top-dose activity change, negative = inhibition, hits mostly inhibitors; further: potency means the concentration at half of the fitted maximal effect; on the % scale 0 is the no-effect control and ±100 the full control effect; nearly all actives have a fitted effect of over 55% in size
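qHTS (up to 57 uM final) was run with 24 h compound exposure of reporter cells at 37 °C. Each well was multiplexed: SteadyGlo luminescence measured ATXN2-luciferase expression after a fluorogenic Gly-Phe-AFC viability readout (25 uM final).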
* hit, by the source's call. An excerpt weighted towards active compounds, which were near 7.1% of everything screened. Unless noted, the call rests on the fitted dose curve; in most records, active means well fitted curve in the direction sought with a large enough effect; inconclusive means small, poorly fitted or top-dose-only effect, or another doubt; inactive means no such curve, though single readings can be large; an effect the other way counts as inactive or inconclusive.

Results for OCCNc1nc(Nc2ccc(O)cc2)nc2ccccc12 ?
SW480 rereplic: 11%; S2 tox: inconclusive; MCF10A rerep: 5%; PINK1 modulator: -1%

What do the screens show for `O=C(Nc1ccc2nc(-c3ccco3)c(-c3ccco3)nc2c1)N1CCCC1`?
PINK1 modulator: 2%

Results for Cc1sc2cc3c(c(C(=O)c4ccccc4)[n+]2c1C)-c1cccc2cccc-3c12 ?
IL1B secr inh: -97*; SW480 rereplic: inconclusive; S2 tox: inconclusive; MCF10A rerep: 12µM*; PINK1 modulator: inconclusive; ATXN2 expr inh: 11µM*

How did COc1ccccc1NC(=O)CSc1nnc(CNC(=O)c2cccs2)o1 do in these assays?
IL1B secr inh: -77*; SW480 rereplic: -19%; S2 tox: inactive; MCF10A rerep: 0%; PINK1 modulator: 0%; ATXN2 expr inh: 1%

What do the screens show for `Clc1ccc(C2Nc3ccccc3-n3cccc32)cc1` (configuration not stated)?
IL1B secr inh: 21; SW480 rereplic: inconclusive; S2 tox: inactive; MCF10A rerep: 16µM*; PINK1 modulator: 1%; ATXN2 expr inh: -18%

What do the screens show for `c1ccc(-c2csc(NC3=NCCCCC3)n2)cc1`?
IL1B secr inh: 0; SW480 rereplic: -2%; S2 tox: inactive; MCF10A rerep: -24%; PINK1 modulator: 4%; ATXN2 expr inh: -12%

Results for Cc1ccc(C(=O)NCC2CCCN2S(=O)(=O)c2ccc(C)cc2)cc1 (configuration not stated) ?
IL1B secr inh: -14; SW480 rereplic: -64%; S2 tox: inactive; MCF10A rerep: -1%; PINK1 modulator: 0%; ATXN2 expr inh: 3%

How did C[C@@H]1CN([C@H](C)CO)C(=O)c2cccc(NC(=O)Nc3ccc(F)cc3)c2O[C@H]1CN(C)C(=O)Nc1ccc(C(F)(F)F)cc1 do in these assays?
IL1B secr inh: -70*; SW480 rereplic: 4%; MCF10A rerep: -26%; PINK1 modulator: inconclusive; ATXN2 expr inh: inconclusive

How did COc1ccc(OC)c(CN2CCC3(CCC(CNC(=O)c4ccco4)O3)CC2)c1 (configuration not stated) do in these assays?
S2 tox: inactive; PINK1 modulator: 0%

How did COc1ccccc1CN1CCN(C(=O)c2cccc3ccccc23)CC1 do in these assays?
IL1B secr inh: -11; SW480 rereplic: -5%; S2 tox: inconclusive; MCF10A rerep: -8%; PINK1 modulator: -1%; ATXN2 expr inh: -18%

How did Cc1c(/C=N/Nc2nc3ccccc3[nH]2)c2ccccc2n1C do in these assays?
IL1B secr inh: -99*; SW480 rereplic: inconclusive; S2 tox: inconclusive; MCF10A rerep: 16µM*; PINK1 modulator: 9%; ATXN2 expr inh: -25%

How did CCCCNc1c(-c2ccc(OC)c(SC(C)CC)c2)nc2cnccn12 (configuration not stated) do in these assays?
IL1B secr inh: -67*; SW480 rereplic: inconclusive; MCF10A rerep: inconclusive; PINK1 modulator: 0%; ATXN2 expr inh: inconclusive

How did COc1ccc(Cn2c(C(=O)O)c(CNCc3ccc(C)o3)c3ccc(OC)cc32)cc1 do in these assays?
S2 tox: inconclusive; PINK1 modulator: 1%; ATXN2 expr inh: -4%

What do the screens show for `OC[C@H]1O[C@H](c2nc(-c3nc(-c4cccs4)no3)cs2)C[C@@H]1O`?
IL1B secr inh: -80*; S2 tox: inactive; PINK1 modulator: 0%; ATXN2 expr inh: -21%

What do the screens show for `CCOC(=O)N1C(=O)[C@](c2ccc(Cl)cc2)(C(C)C)N1C(=O)OCC`?
IL1B secr inh: -98*; SW480 rereplic: inconclusive; S2 tox: inconclusive; MCF10A rerep: inconclusive; PINK1 modulator: -1%; ATXN2 expr inh: inconclusive

What do the screens show for `CCc1ccc(NC(=O)CN2C(=O)C3(SCC(=O)N3c3ccccc3)c3ccccc32)cc1` (configuration not stated)?
S2 tox: inactive; PINK1 modulator: -3%; ATXN2 expr inh: -9%

Compound activity from PubChem.
